# Compound activity deposited in PubChem BioAssay by several laboratories.
# EP2 modulator: EP2 receptor modulators, cAMP readout, primary screen, cell-based, HTRF cAMP, PGE2 stimulation; EP2-expressing cells, cAMP HTRF FRET, PGE2 co-stimulation; induction, % at 25 µM; actives 0.83% (n = 260,000); Prostaglandin E2 receptor EP2 subtype (Homo sapiens), P43116;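 active = compounds whose cAMP rise, as percent of the full-agonist control response, exceeds 60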;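 also: rat C6 glioma line stably carrying human EP2 under a CMV promoter; the protocol text gives 20 µM as final concentration; 100% = response of wells given 1 µM PGE2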
# Target sequence (P43116 whole entry, looked up): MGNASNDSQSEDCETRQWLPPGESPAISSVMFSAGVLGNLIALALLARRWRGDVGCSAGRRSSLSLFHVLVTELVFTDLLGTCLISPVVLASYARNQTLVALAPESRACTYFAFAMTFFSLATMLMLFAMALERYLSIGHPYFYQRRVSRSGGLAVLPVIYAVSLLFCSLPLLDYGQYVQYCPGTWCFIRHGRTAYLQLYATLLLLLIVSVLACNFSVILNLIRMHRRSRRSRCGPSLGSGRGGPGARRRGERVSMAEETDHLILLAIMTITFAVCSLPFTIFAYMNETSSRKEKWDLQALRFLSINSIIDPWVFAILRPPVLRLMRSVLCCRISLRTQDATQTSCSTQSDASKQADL
# RAM inhibit: inhibitors of the yeast RAM network, primary screen, dse1pr::URA3 reporter, 5-FOA selection. AID 868, 2007. inhibition, % at 50 µM. actives 1.8% (n = 190,000). S. cerevisiae dse1pr::URA3 reporter, 5-FOA growth OD615, 2 d; analog-sensitive cbk1-as2 kinase mutant strain;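 active = inhibition above a set limit, 3 SD over mean compound inhibition, cut at about 8.4% in these data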;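 also: 0% = DMSO-only wells with no growth and 100% = 10 µM 1-NA-PP1 full growth; inhibition rescues growth on 5-FOA so higher OD means more RAM inhibition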
# SKN-1 block: suppressors of acrylamide-induced Pgst-4::GFP reporter in worms, primary screen, SKN-1 inhibitor project, whole organism, uHTS, GFP/RFP fluorescence ratio, strain VP596; inhibition, % at 21.8 µM; actives 0.49% (n = 360,000); C. elegans VP596 Pgst-4::GFP/RFP ratio, 24 h;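 active = interference check ratio from 0.5 to 1.5 plus GFP to RFP signal ratio inhibition reaching or exceeding a fixed threshold, cut at about 30% in these data, passing the limit was not always enough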
# NR1D1 modulator: modulators of Rev-erb alpha DNA binding, primary screen, biochemical, FITC-DNA, fluorescence polarization, uHTS; actives 0.79% (n = 370,000); Rev-erbα–FITC-DNA binding, 90 min; AID 1259318, 2017; Nuclear receptor subfamily 1 group D member 1 (Homo sapiens), P20393; activity, % at 10 µM;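 active = activity above about 14%, limit read from the data; passing the limit was not always enough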;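 also: 0% = DMSO wells with 35 nM protein and 100% = DMSO wells with 750 nM protein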
# PG9 binder: binders of HIV-1 gp120 antibody PG9, primary screen, biochemical, TR-FRET; HIV-1 gp120 / PG9 antibody interaction; actives 0.43% (n = 360,000); TR-FRET gp120-PG9 antibody binding; inhibition, % at 6.7 µM; in the data active = inhibition above about 8.5%
# PGE2 EP2 inh: human EP2 receptor antagonists, primary screen, TR-FRET cAMP, C6 glioma cells. Prostaglandin E2 receptor EP2 subtype (Homo sapiens), P43116. actives 0.52% (n = 260,000). inhibition, % at 25 µM. C6 glioma cells expressing human EP2; cells stimulated with saturating PGE2;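 active = percent inhibition above 40 after rounding to a whole number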;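 also: rat C6 glioma host cells with rolipram phosphodiesterase inhibitor present; the protocol text gives 20 µM as final concentration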
# NR1D1 mod conf: modulators of Rev-erb alpha DNA binding, confirmation, biochemical, FITC-DNA, fluorescence polarization, single point; shares compounds with NR1D1 modulator; 90 min; activation, % at 25 µM; actives 61% (n = 3,000); AID 1259319, 2017;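 active = activation at or above a set limit, or at least 3 SD above the negative control mean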;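 also: 0% = 35 nM protein with DMSO and 100% = 750 nM protein high control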
# RORg DNA counter: modulation of RORgamma DNA binding, dose response, counter-screen for Rev-erb alpha modulator project, biochemical, fluorescence polarization, FITC-DNA; shares compounds with NR1D1 modulator; purified RORgamma protein-FITC-DNA binding; IC50, µM; actives 8% (n = 910); AID 1259320, 2017;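 active = Compounds whose fitted half-maximal concentration for disrupting protein-DNA binding is below 10 micromolar; the record names Rev-erb in its text, so the target is in doubt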
# * = called active by the depositor; i = inactive; / = no result shown. In the library only some 2.9% were active in any assay of this set; here they are far more common.
SMILES,EP2 modulator,RAM inhibit,SKN-1 block,NR1D1 modulator,PG9 binder,PGE2 EP2 inh,NR1D1 mod conf,others
Clc1ccc(-c2nnc(-c3ccccc3)c(-c3ccccc3)n2)cc1,34,/,9,-2,0,7,/,
CC[n+]1c(/C=C/c2c[nH]c3ccccc23)ccc2cc(C)ccc21,-80,0,/,126*,-14,15,102*,RORg DNA counter=>40
CCOC(=O)c1sc2nc3ccc(C)cc3cc2c1N,-6,/,/,/,/,11,/,
Clc1ccc(Oc2ncnc3oc(-c4ccccc4)cc23)cc1,-12,5,-1,37*,2,12,18*,
CCCCN(C)S(=O)(=O)c1ccc(C(=O)N=c2sc3cc(NC(C)=O)ccc3n2C)cc1,-14,3,-9,42*,3,5,14,
CC1(Cc2cccc(F)c2)C(=O)Nc2ccc(OC(F)(F)F)cc21 (stereo not drawn),/,/,26,16*,0,/,15*,
COC(=O)COc1cc(OCC(=O)OC)c2c3c(c(=O)oc2c1)CCC3,6,/,/,/,/,10,/,
COc1cc(S(=O)(=O)NCCN2CCCC2)ccc1-n1cnnn1,21,/,/,/,/,6,/,
CCc1c(C)sc2ncn3c(=O)n(CC(=O)N4CCCCC4)nc3c12,-23,/,/,/,/,/,/,
Cc1cc2c(cc(C(=O)OC(C)C(=O)NCc3ccccc3)n2C)o1 (stereo not drawn),/,/,-16,26*,-1,/,18*,
Cc1ccc(C)c2[nH]c(=O)c(CN(Cc3cccs3)S(=O)(=O)c3ccccc3Cl)cc12,3,/,/,/,/,16,/,
COc1ccc(OCc2nnc(SCC(=O)c3ccc(F)cc3)o2)cc1,-25,/,/,/,/,8,/,
CCc1ccc2nc(/N=C(\N)NC(=O)c3ccccc3)nc(C)c2c1,18,/,-1,23*,-3,9,0,
Cn1c(SCC(=O)NCCc2ccccc2)ncc(C(=O)Nc2ccccc2)c1=O,/,/,16,30*,5,/,20*,
CCn1c2cc(C)oc2c2cnn(CC(=O)N3CCCCC3)c(=O)c21,-5,/,/,/,/,/,/,
C[C@@H](Cn1nnc2ccccc21)NC(=O)c1cccc(N2CCCCS2(=O)=O)c1,-12,/,/,/,/,7,/,
CCOC(=O)c1ccc2nc(Nc3nc4ccc(F)cc4s3)sc2c1,-48,7,0,35*,0,8,31*,RORg DNA counter=>40
COc1cc(-c2nn3c(COc4ccccc4)nnc3s2)cc(OC)c1OC,9,3,10,45*,4,4,44*,RORg DNA counter=i
Cn1nc(C(C)(C)C)cc1NC(=O)C1(C)CCN1C(=O)c1ccccc1CCc1ccccc1 (stereo not drawn),/,/,-5,20*,-1,/,-1,
CCOc1ccc(/C(O)=C2/C(=O)C(=O)N(CCCn3ccnc3)C2c2cccs2)cc1Cl (stereo not drawn),46,-1,-6,48*,8,17,47*,
COc1ccc(-c2cc(-c3ccc(O)cc3)nc(N)c2C#N)cc1,/,/,12,2,3,/,/,
O=C(OCCN1C(=O)c2cccc3c(N4CCOCC4)ccc(c23)C1=O)c1ccc(Cl)cc1,-6,3,-11,79*,-1,9,119*,RORg DNA counter=>40
CCN1C(=O)c2cccc3c(Cl)ccc(c23)C1=O,22,2,4,41*,1,5,30*,
CC(C)Cc1nc2sc3c(=O)[nH]cnc3c2c2c1CCCC2,53,5,11,0,0,7,/,
